For seven compounds, Potency results are on record in PubChem BioAssay (Tox21).

Test [1] in a line: Nuclear factor erythroid 2-related factor 2/antioxidant responsive element (Nrf2/ARE) small molecule agonists: qHTS cell viability counter screen in human keratinocytes (AID 1919968; active = well fitted curve in the direction sought with a large enough effect in the repeat runs; an effect the other way counts as inactive or inconclusive; also: nearly all actives have a fitted effect of over 55% in size). The method, boiled down: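 After a 5 h attachment period, ARE-reporter keratinocytes were dosed with compounds in DMSO and then cultured 23 h at 37 C. Cell viability came from CellTiter-Fluor signal read after a further 1 h.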

Test [2] in a line: Nuclear factor erythroid 2-related factor 2/antioxidant responsive element (Nrf2/ARE) small molecule agonists: luciferase reporter gene qHTS assay in human keratinocytes (AID 1919969). Also: nearly all actives have a fitted effect of over 35% in size. Also: potency is read from the fitted curve at half-maximal effect.
Test [3] addresses Gonadotropin-releasing hormone receptor (Homo sapiens) (UniProt P30968). The test is described as follows: Human gonadotropin-releasing hormone receptor (GnRHR) small molecule agonists, calcium flux assay in GnRHR-HEK293 cells (AID 1920063). Also: nearly all actives have a fitted effect of over 35% in size. The method, boiled down: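 We seeded human GnRHR-expressing HEK293 cells for 18 hours, loaded them with calcium dye for an hour at 37 C, added test compounds, and recorded fluorescence intensity kinetically for three minutes.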

For test [4], the target named is KiSS-1 receptor (Homo sapiens) (UniProt Q969F8). Description: Human kisspeptin (KISS1R) small molecule agonists, calcium flux assay in KISS1R-HEK293 cells (AID 1920064; active = well fitted curve in the direction sought with a large enough effect in the repeat runs; an effect the other way counts as inactive or inconclusive). The method, boiled down:
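Kinetic calcium assay, 1 s sampling over 3 min at Ex/Em 480/540, in HEK293 cells engineered with human KISS1R; compounds delivered in DMSO after 1 h dye loading.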

Test [5] is described as follows: G protein-coupled receptor (GPCR) small molecule agonists, calcium flux assay: HEK293 wild type cell line counter screen (AID 1920065). The essentials: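 Calcium-sensitive dye, loaded 1 h at 37 C into cells cultured 18 h, reports compound-evoked calcium release as fluorescence (Ex/Em 480/540), measured over 3 min. Agonist mode; 15-point titrations, triplicate.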

Test [6] can be described thus: p53 small molecule agonists, cell-based qHTS assay with human liver microsomes (AID 1963577).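 Also: p53 response element beta-lactamase reporter cells with liver microsomes plus NADPH.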 The method, boiled down:
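With metabolic activation: human liver microsomes (0.5 mg/mL final) plus NADPH (0.5 mg/mL final) added alongside compounds to p53RE-bla cells; 16 h 37 C exposure; beta-lactamase read by LiveBLAzer fluorescence.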

A short description of test [7]: p53 small molecule agonists, cell-based qHTS assay with rat liver microsomes (AID 1963578). The method, boiled down: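 Metabolic activation by rat liver microsomes and NADPH, each 0.5 mg/mL final, added right after compounds to p53RE-bla reporter cells (4,000/well, plated 5 h earlier). 16 h at 37 C, then LiveBLAzer substrate for 2 h at room temperature in the dark; fluorescence read-out.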

Test [8] in a line: p53 small molecule agonists, cell-based qHTS assay with human liver microsomes: qHTS cell viability counter screen (AID 1963579). Also: nearly all actives have a fitted effect of over 45% in size. The method, boiled down: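 Metabolic activation used human liver microsomes and NADPH, both 0.5 mg/mL final, over 16 hours at 37 C on p53RE-bla cells (4,000/well). Cytotoxicity measured by CellTiter-Glo luminescence, 30 min at room temperature.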
Test [9] can be described thus: p53 small molecule agonists, cell-based qHTS assay with rat liver microsomes: qHTS cell viability counter screen (AID 1963580). Also: nearly all actives have a fitted effect of over 45% in size. The essentials: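 Intracellular ATP, by CellTiter-Glo luminescence, defines viability. HCT-116 p53RE-bla cells, 4,000 per well, were compound-treated in the presence of rat liver microsomes and NADPH for 16 h at 37 C.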
Test [10] can be described thus: p53 small molecule agonists, cell-based qHTS assay: qHTS cell viability counter screen (AID 1963581). Also: nearly all actives have a fitted effect of over 45% in size. The method, boiled down: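 Following 5 h attachment, HCT-116 p53RE-bla cells took up compound for 16 h at 37 C; the reporter was read with B/G FRET substrate (2 h RT), and viability then via CellTiter-Glo ATP luminescence.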
Test [11] is described as follows: p53 small molecule agonists, cell-based qHTS assay (AID 1963582; active = well fitted activation curve with a large enough effect in the signal ratio in the repeat runs, not every such curve was filed as active; the % refers to the signal ratio). The method, boiled down:
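In this cell-based concentration-response screen, a p53 response element drives beta-lactamase; cells received DMSO-borne compounds after 5 h culture and were incubated a further 16 h before FRET substrate development.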

In test [12] the target is 5-hydroxytryptamine receptor 2A (Homo sapiens) (UniProt P28223). The test is described as follows: 5-hydroxytryptamine receptor 2A (HTR2A) small molecule antagonists, cell-based qHTS assay (AID 1963586). Also: nearly all actives have a fitted effect of over 45% in size. The method, boiled down:
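Antagonist-mode intracellular calcium assay: DOI (4 nM) added after 5 min compound pre-incubation at room temperature to dye-loaded HTR2A-CHO cells. Fluorescence followed for 3 min, sampled every second.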

Test [13] has the same target. The test is described as follows: 5-hydroxytryptamine receptor 2A (HTR2A) small molecule agonists, cell-based qHTS assay (AID 1963587). Also: nearly all actives have a fitted effect of over 30% in size. The method, boiled down: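 Kinetic calcium-flux fluorescence (2 min, 1 sec intervals) after compound addition in agonist mode. HTR2A-CHO cells were cultured 18 h, then dye-loaded 1 h at 37 C.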
Test [14] deals with Muscarinic acetylcholine receptor M1 (Homo sapiens) (UniProt P11229). The test is described as follows: Cholinergic receptor muscarinic 1 (CHRM1) small molecule antagonists, cell-based qHTS assay (AID 1963588). Also: nearly all actives have a fitted effect of over 40% in size. Also: potency is read from the fitted curve at half-maximal effect. The method, boiled down:
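CHRM1-CHO calcium-flux assay, antagonist mode. Cells were seeded 18 h, dye-loaded 1 h at 37 C and given compound for 5 min at RT, then acetylcholine was added at 50nM. FDSS fluorescence was read 3 min; 15 concentrations, three runs.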

The target is the same in test [15]. The test is described as follows: Cholinergic receptor muscarinic 1 (CHRM1) small molecule agonists, cell-based qHTS assay (AID 1963589). Also: nearly all actives have a fitted effect of over 35% in size. The essentials:
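Measures agonist-induced intracellular calcium rise. Stable human CHRM1 CHO line, 1 h dye load at 37 C, compounds from DMSO, kinetic fluorescence read.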

The nature of test [16]: cAMP Responsive Elements (CRE) small molecule agonists, cell-based qHTS assay (AID 1963590). The method, boiled down:
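A CRE-responsive beta-lactamase reporter in HEK 293T cells was used. Treatment ran 3 h at 37 C; detection used LiveBLAzer B/G FRET substrate for 2 h at room temperature.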

Test [17] in a line: cAMP Responsive Elements (CRE) small molecule antagonists, cell-based qHTS assay (AID 1963591; active = well fitted inhibition curve with a large enough effect in the signal ratio in the repeat runs, not every such curve was filed as active; the % refers to the signal ratio). The essentials:
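HEK293T cells carrying a CRE-driven beta-lactamase reporter receive compound and NKH477 (0.25 uM final) for 3 h. Fluorescence from LiveBLAzer B/G FRET substrate is read after 2 h at room temperature.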

In test [18] the target is Beta-2 adrenergic receptor (Homo sapiens) (UniProt P07550). Description: Adrenergic beta2 receptor (ADRB2) small molecule antagonists, cell-based qHTS assay (AID 1963592). Also: series mostly up to about 92 µM; nearly all actives have a fitted effect of over 50% in size. The essentials:
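Cells (CHO, stable ADRB2 overexpression) incubated 18-20hr at 37C; compounds added from DMSO; agonist mix (1nM isoproterenol, 100uM IBMX, 25uM Ro-20-1724) added; 0.5hr RT; d2-cAMP and anti-cAMP-cryptate added; 1hr RT; 665/615 nm read.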

Test [19] addresses D(2) dopamine receptor (Homo sapiens) (UniProt P14416). The test is described as follows: Dopamine D2 receptor (DRD2) small molecule agonists, cell-based qHTS assay (AID 1963594). Also: nearly all actives have a fitted effect of over 35% in size. The essentials:
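cAMP accumulation in DRD2-HEK293 cells measured by HTRF after 1 h detection; compounds added 10 min before NKH477 (200nM […]) forskolin-analogue stimulation, 30 min at room temperature, with Ro20-1724 present at 0.1 mM final.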

For test [20] the target is unchanged. Description: Dopamine D2 receptor (DRD2) small molecule antagonists, cell-based qHTS assay (AID 1963595; active = well fitted inhibition curve with a large enough effect in the signal ratio in the repeat runs, with a control signal flat; the % refers to the signal ratio). The method, boiled down: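 HEK293 cells stably expressing DRD2, preincubated with 0.1 mM Ro20-1724 and compounds 10 min, were stimulated with 200 nM NKH477 plus 12 nM quinpirole for 30 min at room temperature; cAMP measured by HTRF (665/620 nm).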

Results filed as inconclusive are left out. Activity calls are given as the source filed them. Unless noted, calls follow the shape of the full dose curve.

5-hydroxytryptamine receptor 2A (Homo sapiens), sequence (P28223 whole entry, looked up): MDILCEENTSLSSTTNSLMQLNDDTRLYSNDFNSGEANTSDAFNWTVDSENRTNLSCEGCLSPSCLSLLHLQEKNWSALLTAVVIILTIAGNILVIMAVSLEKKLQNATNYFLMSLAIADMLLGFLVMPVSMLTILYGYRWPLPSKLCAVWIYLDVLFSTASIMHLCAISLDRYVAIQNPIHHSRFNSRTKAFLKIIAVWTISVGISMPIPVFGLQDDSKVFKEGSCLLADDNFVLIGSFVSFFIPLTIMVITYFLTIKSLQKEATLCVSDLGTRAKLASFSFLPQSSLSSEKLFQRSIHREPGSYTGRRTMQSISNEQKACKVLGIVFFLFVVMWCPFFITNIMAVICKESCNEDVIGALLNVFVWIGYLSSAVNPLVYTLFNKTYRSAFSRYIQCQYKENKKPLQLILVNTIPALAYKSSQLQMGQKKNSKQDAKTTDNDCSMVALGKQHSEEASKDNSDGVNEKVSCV
Gonadotropin-releasing hormone receptor (Homo sapiens), sequence (P30968 whole entry, looked up): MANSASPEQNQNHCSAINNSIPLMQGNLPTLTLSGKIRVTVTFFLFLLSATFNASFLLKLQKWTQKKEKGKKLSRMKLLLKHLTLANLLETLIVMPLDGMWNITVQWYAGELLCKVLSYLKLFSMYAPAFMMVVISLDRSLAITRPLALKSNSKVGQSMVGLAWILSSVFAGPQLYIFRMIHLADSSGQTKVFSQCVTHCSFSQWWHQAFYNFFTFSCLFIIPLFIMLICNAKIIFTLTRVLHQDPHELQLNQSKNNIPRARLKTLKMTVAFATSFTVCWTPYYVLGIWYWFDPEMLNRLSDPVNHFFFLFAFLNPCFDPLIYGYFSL
KiSS-1 receptor (Homo sapiens), sequence (Q969F8 whole entry, looked up): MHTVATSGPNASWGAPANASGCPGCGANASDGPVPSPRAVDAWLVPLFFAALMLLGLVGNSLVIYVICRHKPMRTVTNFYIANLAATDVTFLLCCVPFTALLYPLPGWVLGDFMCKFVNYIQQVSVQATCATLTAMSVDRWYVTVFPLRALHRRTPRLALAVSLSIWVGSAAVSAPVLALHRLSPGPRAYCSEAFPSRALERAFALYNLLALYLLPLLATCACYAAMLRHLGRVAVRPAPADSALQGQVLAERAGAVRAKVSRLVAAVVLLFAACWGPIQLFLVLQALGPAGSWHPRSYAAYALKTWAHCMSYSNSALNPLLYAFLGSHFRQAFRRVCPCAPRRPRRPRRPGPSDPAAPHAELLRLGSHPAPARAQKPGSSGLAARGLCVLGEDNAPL
Beta-2 adrenergic receptor (Homo sapiens), sequence (P07550 whole entry, looked up): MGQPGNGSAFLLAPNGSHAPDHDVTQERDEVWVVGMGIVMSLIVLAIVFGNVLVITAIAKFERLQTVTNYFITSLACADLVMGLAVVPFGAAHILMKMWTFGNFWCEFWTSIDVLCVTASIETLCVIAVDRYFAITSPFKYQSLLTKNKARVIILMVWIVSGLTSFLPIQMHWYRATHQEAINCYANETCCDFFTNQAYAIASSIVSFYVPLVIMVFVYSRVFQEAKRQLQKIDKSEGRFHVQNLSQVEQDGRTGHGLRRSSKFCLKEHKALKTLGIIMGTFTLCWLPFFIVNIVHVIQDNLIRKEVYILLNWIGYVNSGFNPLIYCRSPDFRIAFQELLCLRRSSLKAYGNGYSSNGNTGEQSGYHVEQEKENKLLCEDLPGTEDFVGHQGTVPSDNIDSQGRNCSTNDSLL
Muscarinic acetylcholine receptor M1 (Homo sapiens), sequence (P11229 whole entry, looked up): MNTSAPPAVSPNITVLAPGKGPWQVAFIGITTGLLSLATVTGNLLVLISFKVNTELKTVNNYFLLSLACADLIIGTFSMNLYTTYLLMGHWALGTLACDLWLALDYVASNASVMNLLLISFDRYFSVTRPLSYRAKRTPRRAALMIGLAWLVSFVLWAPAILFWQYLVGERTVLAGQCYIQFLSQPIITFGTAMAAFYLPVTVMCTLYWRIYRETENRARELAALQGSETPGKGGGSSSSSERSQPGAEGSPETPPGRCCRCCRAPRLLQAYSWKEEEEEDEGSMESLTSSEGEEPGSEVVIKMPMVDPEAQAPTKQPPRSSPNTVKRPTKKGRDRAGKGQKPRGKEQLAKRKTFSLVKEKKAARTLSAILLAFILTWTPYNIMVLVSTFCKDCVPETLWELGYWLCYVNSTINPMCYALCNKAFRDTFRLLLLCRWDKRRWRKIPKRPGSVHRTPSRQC
D(2) dopamine receptor (Homo sapiens), sequence (P14416 whole entry, looked up): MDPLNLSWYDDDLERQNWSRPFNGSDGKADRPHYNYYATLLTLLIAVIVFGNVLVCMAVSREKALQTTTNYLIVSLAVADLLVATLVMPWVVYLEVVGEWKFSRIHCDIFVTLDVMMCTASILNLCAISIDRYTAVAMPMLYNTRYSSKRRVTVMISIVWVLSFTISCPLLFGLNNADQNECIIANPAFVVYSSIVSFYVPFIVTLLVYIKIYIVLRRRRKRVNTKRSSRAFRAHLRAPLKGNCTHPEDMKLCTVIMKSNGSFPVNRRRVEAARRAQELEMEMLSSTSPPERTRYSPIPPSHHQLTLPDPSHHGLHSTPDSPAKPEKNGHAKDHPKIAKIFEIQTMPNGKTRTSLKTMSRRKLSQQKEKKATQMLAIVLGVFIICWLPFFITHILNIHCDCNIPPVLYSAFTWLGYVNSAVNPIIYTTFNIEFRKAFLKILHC

As for `c1ccc(CCCc2ccncc2)cc1`, the Potency entry in [1], in test [3], in test [4], in [5], in test [6] and in test [7] was “inactive” each time. For the same compound, the Potency entry in test [8], in test [9], in [10], in test [11], in test [12] and in test [13] was “inactive” each time. The Potency result in [14], in [15], in test [16], in test [17], in test [18] and in test [19] was “inactive” each time. In addition, in test [20], the Potency entry was “inactive”. For the same compound, in test [2], the Potency is 48.6 µM (active).

On to `NCc1ccc(S(N)(=O)=O)cc1`, for which the Potency result in test [1], in [2], in [3], in [4], in test [5] and in test [6] was “inactive” in each case. Further, the Potency entry in [7], in [8], in test [9], in test [10], in [11] and in test [12] was “inactive” throughout. Moreover, the Potency entry in [13], in test [14], in [15], in [16], in test [17] and in test [19] was “inactive” in each case. Further, the Potency result in test [20] was “inactive”.

`OCCCCCCCl`: the Potency entry in test [1], in test [2], in test [3], in [4], in test [5] and in test [6] was “inactive” throughout. In addition, the Potency result in test [7], in test [8], in test [9], in [10], in test [11] and in test [12] was “inactive” in each case. The Potency result in [13], in test [14], in test [15], in test [16], in [17] and in [18] was “inactive” each time. Also, the Potency entry in test [19] and in [20] was “inactive” each time.

Turning to `CC(C)OC(=O)C(O)(CC(=O)O)CC(=O)O`, the Potency entry in test [1], in [2], in test [3], in test [4], in [5] and in test [6] was “inactive” each time. Further, the Potency entry in [7], in [8], in [9], in test [10], in test [11] and in [12] was “inactive” throughout. Moreover, the Potency entry in test [13], in [14], in test [15], in test [16], in [17] and in test [18] was “inactive” throughout. Further, the Potency entry in [19] and in test [20] was “inactive” each time.

As for `CCCOC(C(=O)OC1CCN(C)CC1)(c1ccccc1)c1ccccc1`, the Potency result in test [1], in test [3], in [4], in test [5], in test [6] and in test [7] was “inactive” in each case. For the same compound, the Potency entry in test [8], in [9], in test [10], in test [11], in test [12] and in test [13] was “inactive” each time. The Potency result in [15], in test [16], in [17], in [18] and in test [20] was “inactive” in each case. Further, the Potency was 10.6 µM (active) in test [2] and 0.729 µM (active) in [14].

Turning to `O=C(O)/C=C/c1cnc[nH]1`, the Potency entry in [1], in test [2], in [3], in test [4], in test [5] and in [6] was “inactive” each time. In addition, the Potency result in test [7], in test [8], in test [9], in test [10], in test [11] and in [12] was “inactive” in each case. Besides, the Potency entry in test [13], in [14], in [15], in test [16], in test [17] and in test [18] was “inactive” throughout. Further, the Potency result in [19] and in test [20] was “inactive” each time.

In the case of `Oc1c(Cl)ccc(Cl)c1Cl`, the Potency result in [1], in test [2], in [3], in test [4], in test [5] and in test [6] was “inactive” in each case. The Potency result in test [7], in test [8], in test [9], in [10], in test [11] and in [12] was “inactive” each time. Also, the Potency entry in test [13], in test [14], in test [15], in test [16], in test [17] and in test [18] was “inactive” each time. In addition, the Potency result in [19] and in test [20] was “inactive” in each case.
